Test results taken from the supplement of paper PMC12645437, “Orthogonal IMiD-Degron Pairs Induce Selective Protein Degradation in Cells” (ACS Chemical Biology, 2025).
The full ranking holds about 8,300 sequences; the median of “log2 fold change of degron read counts, EGFP-low vs EGFP+ sorted cells (limma voom), compound-induced degradation” is about -1.1, and the highest 2% start at about 3.2. What follows is part of a selection rich in the highest values, with near analogues and random picks from the rest.

T1: CRBN, Q96SW2
T1 chain: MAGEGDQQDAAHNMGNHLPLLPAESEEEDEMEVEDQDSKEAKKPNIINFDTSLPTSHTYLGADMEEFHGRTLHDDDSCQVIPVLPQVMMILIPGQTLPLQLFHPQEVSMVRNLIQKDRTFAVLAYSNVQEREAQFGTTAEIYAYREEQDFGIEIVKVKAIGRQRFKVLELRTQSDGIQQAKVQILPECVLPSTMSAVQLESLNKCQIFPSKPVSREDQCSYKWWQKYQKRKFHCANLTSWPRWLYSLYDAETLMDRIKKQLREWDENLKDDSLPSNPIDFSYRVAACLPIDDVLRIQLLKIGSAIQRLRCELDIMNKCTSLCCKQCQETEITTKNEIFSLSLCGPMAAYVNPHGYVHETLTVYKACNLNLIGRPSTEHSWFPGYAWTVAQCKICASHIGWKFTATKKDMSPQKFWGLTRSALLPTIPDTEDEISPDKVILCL


Molecular target: T1, CRBN, Q96SW2
Assay: log2 fold change of degron read counts, EGFP-low vs EGFP+ sorted cells (limma voom), compound-induced degradation; higher = more compound-induced degradation of the degron-EGFP fusion; degrons are variants of IKZF1/3 zinc finger 2; compound dose not given here
Conditions: Jurkat, 18 h
[1] = compound: compound 19 (5-tert-butyl-thalidomide)
[2] = compound: compound 22 (5-morpholino-thalidomide)
[3] = compound: compound 33 (diphenyl IMiD analogue)
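Note: pooled lentiviral library of zinc finger degron-EGFP fusions in mCherry-positive Jurkat cells, FACS-sorted after compound exposure, with degron abundance counted by next-generation sequencing.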

Row | Sequence | log2 fold change of degron read counts [1] | log2 fold change of degron read counts [2] | log2 fold change of degron read counts [3] | log2 fold change of degron read counts (compound: thalidomide)
1 | FQCNQCGANFTQKGNLLRHIKL [46F_47Q_49N_50Q_52G_53A_54N_55F_67L_, Q9UKT9] | -2.24 | -1.57 | -1.76 | -0.0144
2 | FSCDQCGALFTQKGNLLRHIKL [46F_47S_49D_50Q_52G_53A_54L_55F_67L_, Q9UKT9] | -2.6 | -3.3 | -0.185 | -3.02
3 | FNCSVCGHNFTQKGNLLRHIKL [46F_47N_49S_50V_52G_53H_54N_55F_67L_, Q9UKT9] | -2.71 | -4.15 | -3.1 | -2.83
4 | FWCPICGHYFTQKGNLLRHIKL [46F_47W_49P_50I_52G_53H_54Y_55F_67L_, Q9UKT9] | -0.542 | -0.321 | -0.506 | -0.28
5 | FKCNVCGAEFTQKGNLLRHIKL [46F_47K_49N_50V_52G_53A_54E_55F_67L_, Q9UKT9] | -3.18 | -3.1 | -3.12 | -2.1
6 | FHCPICGATFTQKGNLLRHIKL [46F_47H_49P_50I_52G_53A_54T_55F_67L_, Q9UKT9] | 1.64 | 1.89 | 1.62 | 0.481
7 | FMCEVCGAPFTQKGNLLRHIKL [46F_47M_49E_50V_52G_53A_54P_55F_67L_, Q9UKT9] | 2.75 | 3.55 | 3.12 | 2.6
8 | FECEVCGAPFTQKGNLLRHIKL [46F_47E_49E_50V_52G_53A_54P_55F_67L_, Q9UKT9] | 1.65 | -1.41 | 0.683 | 1.6
9 | FKCEVCGAPFTQKGNLLRHIKL [46F_47K_49E_50V_52G_53A_54P_55F_67L_, Q9UKT9] | 2.02 | 1.13 | -1.28 | 1.95
10 | LHCPICGFFCTQKGNLLRHIKL [46L_47H_49P_50I_52G_53F_54F_55C_67L_, Q9UKT9] | 2.35 | 2.51 | 2.79 | 2.23
11 | LGCPICGFFCTQKGNLLRHIKL [46L_47G_49P_50I_52G_53F_54F_55C_67L_, Q9UKT9] | 3.27 | 2.15 | 2.31 | 1.94
12 | LWCPICGFFCTQKGNLLRHIKL [46L_47W_49P_50I_52G_53F_54F_55C_67L_, Q9UKT9] | 2.66 | 3.04 | 2.81 | 2.05
13 | LSCPICGFFCTQKGNLLRHIKL [46L_47S_49P_50I_52G_53F_54F_55C_67L_, Q9UKT9] | 2.05 | 1.71 | 2.64 | 2.39
14 | LACPICGFFCTQKGNLLRHIKL [46L_47A_49P_50I_52G_53F_54F_55C_67L_, Q9UKT9] | 3.31 | 2.49 | 2.27 | 2.24
15 | LCCPICGFFCTQKGNLLRHIKL [46L_47C_49P_50I_52G_53F_54F_55C_67L_, Q9UKT9] | 1.09 | 1.75 | 2.77 | 2.39
16 | FVCNQCGAAFTQKGNLLRHIKL [46F_47V_49N_50Q_52G_53A_54A_55F_67L_, Q9UKT9] | -2.28 | -0.788 | -0.293 | -0.146
17 | FTCNQCGRRFTQKGNLLRHIKL [46F_47T_49N_50Q_52G_53R_54R_55F_67L_, Q9UKT9] | -2.59 | -2.14 | -1.95 | -1.42
18 | FHCPICGRFFTQKGNLLRHIKL [46F_47H_49P_50I_52G_53R_54F_55F_67L_, Q9UKT9] | -0.744 | -1.72 | -0.739 | -1.66
19 | FCCEICGADFTQKGNLLRHIKL [46F_47C_49E_50I_52G_53A_54D_55F_67L_, Q9UKT9] | 0.103 | -0.401 | 0.273 | -0.00478
20 | FCCEQCGAPFTQKGNLLRHIKL [46F_47C_49E_50Q_52G_53A_54P_55F_67L_, Q9UKT9] | -0.706 | -2.38 | -1.75 | -1.28

Row | Sequence | log2 fold change of degron read counts [1] | log2 fold change of degron read counts [2] | log2 fold change of degron read counts [3] | log2 fold change of degron read counts (compound: thalidomide)
21 | FCCEICGAPFTQKGNLLRHIKL [46F_47C_49E_50I_52G_53A_54P_55F_67L_, Q9UKT9] | 3.63 | 2.99 | 1.57 | 2.05
22 | FSCEICGAPFTQKGNLLRHIKL [46F_47S_49E_50I_52G_53A_54P_55F_67L_, Q9UKT9] | 3.54 | 2.69 | 1.29 | 1.99
23 | FKCEICGAPFTQKGNLLRHIKL [46F_47K_49E_50I_52G_53A_54P_55F_67L_, Q9UKT9] | 2.99 | 1.73 | -0.501 | 2.51
24 | FSCEICGADFTQKGNLLRHIKL [46F_47S_49E_50I_52G_53A_54D_55F_67L_, Q9UKT9] | 0.281 | -0.67 | -0.225 | -0.832
25 | FHCNQCGRVFTQKGNLLRHIKL [46F_47H_49N_50Q_52G_53R_54V_55F_67L_, Q9UKT9] | -1.76 | -2.76 | -1.72 | -1.87
26 | FTCPQCGAAFTQKGNLLRHIKL [46F_47T_49P_50Q_52G_53A_54A_55F_67L_, Q9UKT9] | -0.476 | 0.413 | 1.73 | 0.798
27 | FRCEVCGAMFTQKGNLLRHIKL [46F_47R_49E_50V_52G_53A_54M_55F_67L_, Q9UKT9] | -0.953 | -0.985 | 0.652 | 0.605
28 | FICDICGAKFTQKGNLLRHIKL [46F_47I_49D_50I_52G_53A_54K_55F_67L_, Q9UKT9] | -1.2 | 1.29 | -0.575 | 0.898
29 | FQCDICGAKFTQKGNLLRHIKL [46F_47Q_49D_50I_52G_53A_54K_55F_67L_, Q9UKT9] | -0.69 | 2.25 | -0.885 | 3.28
30 | FYCDICGAKFTQKGNLLRHIKL [46F_47Y_49D_50I_52G_53A_54K_55F_67L_, Q9UKT9] | 3.2 | 3.32 | 0.608 | -0.632
31 | FNCDICGAKFTQKGNLLRHIKL [46F_47N_49D_50I_52G_53A_54K_55F_67L_, Q9UKT9] | 0.554 | -1.18 | -2.65 | -2.02
32 | FMCDICGAKFTQKGNLLRHIKL [46F_47M_49D_50I_52G_53A_54K_55F_67L_, Q9UKT9] | -0.74 | -1.21 | -0.567 | -0.432
33 | FKCDICGAKFTQKGNLLRHIKL [46F_47K_49D_50I_52G_53A_54K_55F_67L_, Q9UKT9] | -2.45 | -3.31 | -3.09 | -2.29
34 | FLCDICGAKFTQKGNLLRHIKL [46F_47L_49D_50I_52G_53A_54K_55F_67L_, Q9UKT9] | -0.855 | -1.86 | -1.23 | 0.0222
35 | FCCDICGAKFTQKGNLLRHIKL [46F_47C_49D_50I_52G_53A_54K_55F_67L_, Q9UKT9] | 1.97 | 1.65 | -1.18 | 0.858
36 | FECDICGAKFTQKGNLLRHIKL [46F_47E_49D_50I_52G_53A_54K_55F_67L_, Q9UKT9] | -0.727 | -2.12 | -2.83 | 0.61
37 | FTCDICGAKFTQKGNLLRHIKL [46F_47T_49D_50I_52G_53A_54K_55F_67L_, Q9UKT9] | -0.131 | 0.993 | -1.38 | 0.963
38 | FWCDICGAKFTQKGNLLRHIKL [46F_47W_49D_50I_52G_53A_54K_55F_67L_, Q9UKT9] | 3.22 | 3.7 | 0.265 | -0.173
39 | FFCDICGAKFTQKGNLLRHIKL [46F_47F_49D_50I_52G_53A_54K_55F_67L_, Q9UKT9] | 3.35 | 3.15 | 0.231 | -0.76
